The target in one assay is Albumin (Bos taurus) (UniProt P02769). Description: compounds binding labelled BSA control protein – biochemical, small-molecule microarray, Alexa647 label, 635/667 nm fluorescence, artefact control for SMM control protein annotation, profiling panel (AID 1118).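 Also: score merges 667 nm emission intensity and signal-to-noise per printed compound spot.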 As to conditions: BSA-A647 binding, fluorescence 635 nm, higher = more signal.
A short description of assay [1]: probe aXIP binding to arrayed compounds – biochemical, NeuroSMM set, 635/667 nm fluorescence, primary screen (AID 1119).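 Also: probe is the protein aXip251-270 applied at 1 µg/mL to compound-printed slides; binding of probe to printed compounds measured as 667 nm fluorescence plus signal to noise.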 As to conditions: small-molecule microarray, higher = more signal, called active from +8 up or from −8 down.
A short description of assay [2]: probe aNOTCH3 binding on compound microarray – biochemical, small-molecule microarray, 635/667 nm fluorescence, primary screen (AID 1120).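 Also: probe is a biotin-tagged antibody raised against NOTCH3 rather than NOTCH3 protein; score merges spot fluorescence near 667 nm with spot signal to noise.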 As to conditions: higher = more signal.
A short description of assay [3]: probe aNOTCH2 binding on compound microarray – biochemical, small-molecule microarray, 635/667 nm fluorescence, primary screen (AID 1121).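 Also: score merges feature fluorescence read at 667 nm with its signal to noise.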 The conditions noted are these: higher = more signal.
Assay [4] has as its target Carbonic anhydrase 2 (Homo sapiens) (UniProt P00918). Briefly: compounds binding carbonic anhydrase 2 – biochemical, small-molecule microarray, Alexa647-labelled CAII, profiling panel (AID 1122). The conditions noted are these: CAII-A647 binding fluorescence, higher = more signal.
Assay [5] can be described thus: COS7 lysate on small-molecule microarray, probe aHis, 635 nm (AID 1123).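 Also: z-score combines 667nm fluorescence intensity with signal-to-noise per printed compound spot.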 As to conditions: COS7 cell lysate, fluorescence, higher = more signal.
The nature of assay [6]: probe aLAP1 signal on lysate-treated microarray – cell lysate, small-molecule microarray, COS7 lysate, primary screen (AID 1124).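 Also: lysate comes from COS7 cells expressing LAP1 and is applied at 0.3 µg/mL; score merges spot fluorescence near 667 nm with signal-to-noise over triplicate slides.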 As to conditions: probe aLAP1, fluorescence, higher = more signal.
Another assay concerns Sam68 (KHDRBS1). Description: compounds binding KHDRBS1 protein – biochemical, small-molecule microarray, 635 nm fluorescence, primary screen (AID 1125).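 Also: score merges 667 nm channel intensity with signal to noise over triplicate slides.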 The conditions noted are these: higher = more signal.
The subject of assay [7] is Chordin-like protein 2 (CHRDL2). Description: compounds binding chordin-like 2 – biochemical, small-molecule microarray, 635 nm fluorescence, primary screen (AID 1126).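 Also: printed compound slides probed with Chrdl2 protein at 4 µg/mL for 1 h at 4 C; score merges 667 nm emission intensity with signal to noise over three replicate slides.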 The conditions noted are these: fluorescence 635 nm, higher = more signal.
In assay [8] the target is Concanavalin-A (Canavalia ensiformis) (UniProt P02866). Briefly: compounds binding concanavalin A lectin – biochemical, small-molecule microarray, Alexa647 label, 635 nm, artefact control for SMM control protein annotation, primary screen (AID 1127).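 Also: z combines 667 nm emission intensity with signal-to-noise across three replicate slides.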 The conditions noted are these: ConA-A647 binding fluorescence, higher = more signal.
Concanavalin-A (Canavalia ensiformis), sequence (P02866 whole entry, looked up): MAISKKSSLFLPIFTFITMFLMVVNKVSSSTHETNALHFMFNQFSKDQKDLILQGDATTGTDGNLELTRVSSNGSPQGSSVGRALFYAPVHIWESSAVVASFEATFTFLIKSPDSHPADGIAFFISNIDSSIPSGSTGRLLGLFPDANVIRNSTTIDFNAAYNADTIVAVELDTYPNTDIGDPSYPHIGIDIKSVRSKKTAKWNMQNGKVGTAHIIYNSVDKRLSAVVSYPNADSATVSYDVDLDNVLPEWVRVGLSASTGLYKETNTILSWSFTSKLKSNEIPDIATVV

Activity calls are given as the source filed them.

Albumin (Bos taurus), sequence (P02769 whole entry, looked up): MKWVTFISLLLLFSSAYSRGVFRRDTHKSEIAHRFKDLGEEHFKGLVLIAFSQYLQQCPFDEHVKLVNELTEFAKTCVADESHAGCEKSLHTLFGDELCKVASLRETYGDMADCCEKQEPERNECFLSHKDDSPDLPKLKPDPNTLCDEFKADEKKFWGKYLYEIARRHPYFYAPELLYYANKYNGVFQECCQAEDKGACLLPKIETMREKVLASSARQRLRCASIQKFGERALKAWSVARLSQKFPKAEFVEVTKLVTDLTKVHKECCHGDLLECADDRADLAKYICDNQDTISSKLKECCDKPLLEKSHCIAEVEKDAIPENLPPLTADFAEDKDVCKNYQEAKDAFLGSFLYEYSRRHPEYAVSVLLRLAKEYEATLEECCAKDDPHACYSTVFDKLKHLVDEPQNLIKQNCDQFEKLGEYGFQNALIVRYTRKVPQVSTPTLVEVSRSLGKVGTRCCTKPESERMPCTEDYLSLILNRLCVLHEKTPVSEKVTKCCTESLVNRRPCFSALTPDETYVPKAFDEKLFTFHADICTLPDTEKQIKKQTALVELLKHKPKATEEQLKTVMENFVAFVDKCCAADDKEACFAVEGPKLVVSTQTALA

With `Cc1cc2c(c(=O)o1)[C@@H](O)[C@H]1O[C@H]1C2=O`, the composite z-score with Albumin (Bos taurus) was -0.293; in [2], -0.0744; in assay [3], -0.132; in assay [4] it was -0.131; in assay [5], -0.243; in assay [6] it was -0.108. The values for the composite z-score (in the assay with Sam68 (KHDRBS1); in [7]; in [8]) were 0.568, 0.705 and 0.358, respectively. The composite Z-score in assay [1] was -0.0055 (inactive).
Turning to `O=C1[C@H]2[C@H]3[C@H](O)[C@H](O)CC(=NOC[C@@H](O)COCc4ccco4)[C@H]3CC[C@H]2C(=O)N1C[C@@H]1CCCO1`, the composite z-score in the assay with Albumin (Bos taurus) was -0.483; in assay [2], -0.0976; in [3], -0.208; in assay [4], -0.237; in assay [5] it was -0.736; in assay [6] it was -0.353. For the same compound, the results for the composite z-score (with Sam68 (KHDRBS1); in [7]; in assay [8]) were 0.293, 1.38 and -0.294, respectively. Also, the composite Z-score in [1] was 0.382 (inactive).
Turning to `CON=C[C@@H](C)[C@H](OCc1ccccc1)C(C)C`, the composite z-score in the assay with Albumin (Bos taurus) is -0.784; in assay [2] it was -0.0647; in [3], -0.162; in [4] it was -0.269; in assay [5], -0.606; in assay [6], -0.0291. The composite z-score with Sam68 (KHDRBS1) was -0.295; in assay [7] it was 0.54; in assay [8], -0.413. In assay [1], the composite Z-score is -0.47 (inactive).
In the case of `CO[C@H]1COC(=O)CC=C[C@@H](C)[C@H](NS(=O)(=O)c2ccc(C)cc2)COC(=O)CCC[C@@H]1C`, the composite z-score is -0.48 with Albumin (Bos taurus); -0.0711 in assay [2]; -0.11 in assay [3]; -0.312 in assay [4]; -0.42 in [5]; 0.303 in [6]. The composite z-score with Sam68 (KHDRBS1) was 0.515; in assay [7] it was 1.23; in [8], -0.0177. Also, the composite Z-score in assay [1] was -0.483 (inactive).
As to `COc1ccc(O[C@H]2C=C[C@@H](c3ccccc3)O[C@@H]2COC(=O)CCC(C)=NO[C@@H]2O[C@H](COC(C)=O)[C@@H](OC(C)=O)[C@H](OC(C)=O)[C@H]2OC(C)=O)cc1`, the composite z-score is 0.303 with Albumin (Bos taurus); 0.0322 in [2]; -0.211 in assay [3]; -0.0481 in assay [4]; 0.752 in assay [5]; 0.0839 in [6]. The composite z-score in the assay with Sam68 (KHDRBS1) is 1.32; in assay [7], 0.786; in [8], 0.544. The composite Z-score in assay [1] was -0.211 (inactive).
For `Cc1ccc(S(=O)(=O)NC(CCc2ccccc2)CC(=O)C(C)(C)C)cc1` (stereo not given), the composite z-score with Albumin (Bos taurus) is -0.122; in [2], 0.0591; in [3], -0.0984; in assay [4], 0.0117; in [5], 0.0881; in assay [6] it was -0.113. The composite z-score in the assay on Sam68 (KHDRBS1) amounted to 0.93; in assay [7], 0.686; in assay [8] it was 0.87. For the same compound, the composite Z-score in [1] was 0.6 (inactive).
`C=CC[C@@H]1C=C[C@H](ON=C(C)CCC(=O)OC[C@H]2O[C@H](c3ccccc3)C=C[C@@H]2Oc2ccc(OC)cc2)[C@@H](CO)O1`: the composite z-score with Albumin (Bos taurus) was -0.1; in assay [2] it was -0.171; in assay [3], -0.177; in assay [4] it was -0.273; in assay [5], 0.342; in [6], -0.0007. Further, the composite z-score in the assay on Sam68 (KHDRBS1) is 0.144; in assay [7] it was -0.0018; in [8] it was -0.152. Besides, the composite Z-score in assay [1] is 0.741 (inactive).
For `CCCCC#C[C@@H]1C=C[C@H](Oc2ccc(C(=O)OC)cc2)[C@@H](COC(=O)OCC)O1`, the composite z-score was 0.109 with Albumin (Bos taurus); -0.106 in assay [2]; -0.0578 in assay [3]; 0.39 in assay [4]; 0.205 in assay [5]; 0.0053 in [6]. Besides, the composite z-score in the assay on Sam68 (KHDRBS1) was found to be 0.769; in assay [7], 0.978; in assay [8], 0.64. Further, the composite Z-score in [1] was -0.0877 (inactive).
In the case of `CCOC(=O)CCN1C(=O)[C@H]2[C@H]3[C@H](O)[C@H](O)CC(=NOCC(C)C)[C@H]3CC[C@H]2C1=O`, the composite z-score is 0.345 in the assay with Albumin (Bos taurus); -0.0377 in [2]; -0.14 in [3]; -0.278 in [4]; 0.163 in [5]; 0.528 in assay [6]. For the same compound, the values for the composite z-score (in the assay with Sam68 (KHDRBS1); in [7]; in assay [8]) were -0.353, 0.433 and 0.0589, respectively. The composite Z-score in assay [1] is 0.636 (inactive).
Consider `COC(=O)[C@H](C)NC(=O)CCC1CC(OC(=O)NCc2cccc3ccccc23)CC2(CCCC(COC(=O)NCC(c3ccccc3)c3ccccc3)O2)O1` (stereo not given in full), for which the composite z-score in the assay with Albumin (Bos taurus) is 0.576; in assay [2], 0.0242; in [3], -0.0895; in assay [4], 0.553; in assay [5], 1.27; in assay [6] it was 0.433. For the same compound, the results for the composite z-score (in the assay with Sam68 (KHDRBS1); in assay [7]; in [8]) were 1.32, -0.087 and 0.423, respectively. Further, the composite Z-score in assay [1] is -0.171 (inactive).
`C#CCCCON=C1C[C@@H](O)[C@@H](O)[C@@H]2[C@@H]3C(=O)N(c4ccc(F)cc4F)C(=O)[C@@H]3CC[C@H]12`: the composite z-score with Albumin (Bos taurus) was 0.314; in assay [2], -0.122; in assay [3] it was -0.151; in assay [4], 0.65; in assay [5], 0.887; in assay [6] it was 0.145. Moreover, the composite z-score in the assay on Sam68 (KHDRBS1) was found to be 1.15; in assay [7], 0.392; in assay [8] it was 0.772. Besides, the composite Z-score in assay [1] is -0.488 (inactive).
As to `CO[C@H]1COC(=O)[C@H](C)NC(=O)[C@@H](C)COC(=O)[C@H]2CCCN2C(=O)CC=C[C@H]1C`, the composite z-score is -0.74 with Albumin (Bos taurus); -0.178 in assay [2]; -0.148 in assay [3]; -0.273 in assay [4]; -0.414 in assay [5]; -0.0354 in assay [6]. The results for the composite z-score (with Sam68 (KHDRBS1); in [7]; in assay [8]) were 0.476, 1.17 and -0.229, respectively. In addition, the composite Z-score in assay [1] is -0.533 (inactive).
For the compound `CO[C@@H]1COC(=O)[C@H](CCSC)NC(=O)CC=C[C@@H](C)COC(=O)[C@H](C)NC(=O)CC=C[C@H]1C`, the composite z-score was -1.04 with Albumin (Bos taurus); 0.187 in assay [2]; -0.0907 in assay [3]; -0.0169 in assay [4]; -0.395 in [5]; 0.36 in [6]. Moreover, the composite z-score in the assay on Sam68 (KHDRBS1) was 1.28; in assay [7], 1.15; in assay [8], -0.19. Besides, the composite Z-score in assay [1] was 0.327 (inactive).
For `COC(=O)CC=C[C@H](C)[C@@H](OCc1cccc(Br)c1)[C@@H](C)[C@H](OC)C1CCCCC1`, the composite z-score was -1.15 in the assay with Albumin (Bos taurus); -0.0914 in assay [2]; -0.124 in assay [3]; 0.0679 in [4]; -0.504 in assay [5]; -0.0998 in assay [6]. Moreover, the composite z-score was -0.446 in the assay on Sam68 (KHDRBS1), 0.652 in assay [7] and -1.23 in [8]. Also, in assay [1], the composite Z-score is 0.143 (inactive).
As for `CO[C@@H]1COC(=O)[C@H](CCSC)NC(=O)CC=C[C@@H](C)COC(=O)CCC[C@H]1C`, the composite z-score was -0.978 in the assay with Albumin (Bos taurus); -0.0284 in assay [2]; -0.147 in assay [3]; -0.654 in assay [4]; -1.31 in [5]; 1.01 in [6]. Further, the figures for the composite z-score (in the assay with Sam68 (KHDRBS1); in assay [7]; in assay [8]) were 0.973, 1.68 and -1.11, respectively. In [1], the composite Z-score is 1.81 (inactive).
On to `CON=CC[C@@H]1C=C[C@H](OC(C)=O)[C@@H](COC(C)=O)O1`, for which the composite z-score with Albumin (Bos taurus) is -0.714; in assay [2] it was 0.287; in [3], 0.0007; in [4], 0.397; in assay [5] it was 0.043; in assay [6] it was 0.18. Moreover, the composite z-score is -0.0499 with Sam68 (KHDRBS1), 0.679 in assay [7] and -0.32 in assay [8]. Besides, the composite Z-score in [1] is 1.33 (inactive).

The values above are taken from PubChem BioAssay.
